# Results as given in the supplement of paper PMC12282887.
# ± gives the standard deviation of the averaged measurements.
# Columns and labels:
# Assay in all cases: promoter activity interaction Z-score (Lux/OD deviation from empty-vector control); higher = stronger promoter induction by the compound
# [1] = test system: E. coli BW25113 acrABp lux reporter
# Method in brief: (§1)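 Every compound was given at four 1:2 dilutions, in biological duplicates, to E. coli BW25113 carrying low-copy luxCDABE promoter reporters in wild-type or single-gene deletion backgrounds. Growth in 40 µl LB Lennox in 384-well plates at 37°C was followed by OD600 and luminescence readings every 30 min for 12 h, integrated over 0–8 h for wild type and 1–9 h for deletion strains, with wells below 10% of the median growth value excluded. Scores are Z-transformed residuals of growth-normalised luminescence fitted against a control.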
# [2] = test system: E. coli BW25113 micFp lux reporter
# Method in brief: as §1
# [3] = test system: E. coli BW25113 ompFp lux reporter
# Method in brief: as §1
# [4] = test system: E. coli BW25113 robp lux reporter
# Method in brief: as §1
# [5] = test system: E. coli BW25113 soxSp lux reporter
# Method in brief: as §1
# [6] = test system: E. coli BW25113 tolCp lux reporter
# Method in brief: as §1
# [7] = 18.3 µg/ml, genetic background: wild type
# [8] = 18.3 µg/ml, genetic background: ΔmarA
# [9] = 18.3 µg/ml, genetic background: Δrob
# [10] = 18.3 µg/ml, genetic background: ΔsoxS
# [11] = 36.5 µg/ml, genetic background: wild type
# [12] = 36.5 µg/ml, genetic background: ΔmarA
# [13] = 36.5 µg/ml, genetic background: Δrob
# [14] = 36.5 µg/ml, genetic background: ΔsoxS
# [15] = 73.1 µg/ml, genetic background: wild type
# [16] = 73.1 µg/ml, genetic background: ΔmarA
# [17] = 73.1 µg/ml, genetic background: Δrob
# [18] = 73.1 µg/ml, genetic background: ΔsoxS
# [19] = 146.1 µg/ml, genetic background: wild type
# [20] = 146.1 µg/ml, genetic background: ΔmarA
# [21] = 146.1 µg/ml, genetic background: Δrob
compound,measurement,setting,value
O=C(O)CN(CCN(CC(=O)O)CC(=O)O)CC(=O)O,promoter activity interaction Z-score,[1]; [7],-0.0934 ± 0.22
same,promoter activity interaction Z-score,[1]; [8],-0.603 ± 0.65
same,promoter activity interaction Z-score,[1]; [9],-0.36 ± 0.3
same,promoter activity interaction Z-score,[1]; [10],-0.525 ± 0.13
same,promoter activity interaction Z-score,[1]; [11],-0.397 ± 0.38
same,promoter activity interaction Z-score,[1]; [12],-0.546 ± 0.64
same,promoter activity interaction Z-score,[1]; [13],-0.8 ± 0.08
same,promoter activity interaction Z-score,[1]; [14],-0.688 ± 0.13
same,promoter activity interaction Z-score,[1]; [15],-0.174 ± 0.17
same,promoter activity interaction Z-score,[1]; [16],-0.55 ± 0.59
same,promoter activity interaction Z-score,[1]; [17],-0.865 ± 0.14
same,promoter activity interaction Z-score,[1]; [18],-0.724 ± 0.18
same,promoter activity interaction Z-score,[1]; [19],-0.36 ± 0.21
same,promoter activity interaction Z-score,[1]; [20],-1.25 ± 0.29
same,promoter activity interaction Z-score,[1]; [21],0.682 ± 0.76
same,promoter activity interaction Z-score,[2]; [7],0.0311 ± 0.38
same,promoter activity interaction Z-score,[2]; [8],0.0253 ± 0.09
same,promoter activity interaction Z-score,[2]; [9],-0.0661 ± 0.029
same,promoter activity interaction Z-score,[2]; [10],0.33 ± 0.3
same,promoter activity interaction Z-score,[2]; [11],0.187 ± 0.43
same,promoter activity interaction Z-score,[2]; [12],0.106 ± 0.075
same,promoter activity interaction Z-score,[2]; [13],-0.0635 ± 0.073
same,promoter activity interaction Z-score,[2]; [14],0.413 ± 0.38
same,promoter activity interaction Z-score,[2]; [15],0.253 ± 0.014
same,promoter activity interaction Z-score,[2]; [16],0.129 ± 0.061
same,promoter activity interaction Z-score,[2]; [17],0.0924 ± 0.051
same,promoter activity interaction Z-score,[2]; [18],0.66 ± 0.28
same,promoter activity interaction Z-score,[2]; [19],1.76 ± 0.36
same,promoter activity interaction Z-score,[2]; [20],2.53 ± 1.4
same,promoter activity interaction Z-score,[2]; [21],2.95 ± 1.1
same,promoter activity interaction Z-score,[3]; [7],-0.399 ± 0.35
same,promoter activity interaction Z-score,[3]; [8],-0.581 ± 0.52
same,promoter activity interaction Z-score,[3]; [9],-0.522 ± 0.013
same,promoter activity interaction Z-score,[3]; [10],0.261 ± 0.35
same,promoter activity interaction Z-score,[3]; [11],-0.73 ± 0.2
same,promoter activity interaction Z-score,[3]; [12],-0.519 ± 0.045
same,promoter activity interaction Z-score,[3]; [13],-0.748 ± 0.082
same,promoter activity interaction Z-score,[3]; [14],0.0564 ± 0.85
same,promoter activity interaction Z-score,[3]; [15],-1.22 ± 0.24
same,promoter activity interaction Z-score,[3]; [16],-0.836 ± 0.33
same,promoter activity interaction Z-score,[3]; [17],-0.994 ± 0.2
same,promoter activity interaction Z-score,[3]; [18],0.0122 ± 0.85
same,promoter activity interaction Z-score,[3]; [19],-1.07 ± 0.81
same,promoter activity interaction Z-score,[3]; [20],-1.23 ± 0.21
same,promoter activity interaction Z-score,[3]; [21],-1.04 ± 0.81
same,promoter activity interaction Z-score,[4]; [7],-0.212 ± 0.066
same,promoter activity interaction Z-score,[4]; [8],-1.05 ± 0.051
same,promoter activity interaction Z-score,[4]; [9],0.174 ± 0.67
same,promoter activity interaction Z-score,[4]; [10],0.244 ± 0.58
same,promoter activity interaction Z-score,[4]; [11],-0.656 ± 0.16
same,promoter activity interaction Z-score,[4]; [12],-0.174 ± 0.088
same,promoter activity interaction Z-score,[4]; [13],-0.454 ± 0.91
same,promoter activity interaction Z-score,[4]; [14],0.113 ± 1.1
same,promoter activity interaction Z-score,[4]; [15],-0.785 ± 0.22
same,promoter activity interaction Z-score,[4]; [16],-0.143 ± 0.47
same,promoter activity interaction Z-score,[4]; [17],-0.796 ± 0.055
same,promoter activity interaction Z-score,[4]; [18],-0.553 ± 0.47
same,promoter activity interaction Z-score,[4]; [19],-1.32 ± 0.071
same,promoter activity interaction Z-score,[4]; [20],-1.53 ± 0.59
same,promoter activity interaction Z-score,[5]; [7],-0.509 ± 0.063
same,promoter activity interaction Z-score,[5]; [8],-0.316 ± 0.052
same,promoter activity interaction Z-score,[5]; [9],-0.315 ± 0.048
same,promoter activity interaction Z-score,[5]; [10],-0.181 ± 0.14
same,promoter activity interaction Z-score,[5]; [11],-0.478 ± 0.23
same,promoter activity interaction Z-score,[5]; [12],-0.479 ± 0.017
same,promoter activity interaction Z-score,[5]; [13],-0.494 ± 0.011
same,promoter activity interaction Z-score,[5]; [14],-0.421 ± 0.15
same,promoter activity interaction Z-score,[5]; [15],-0.487 ± 0.045
same,promoter activity interaction Z-score,[5]; [16],-0.43 ± 0.35
same,promoter activity interaction Z-score,[5]; [17],-0.698 ± 0.13
same,promoter activity interaction Z-score,[5]; [18],-0.236 ± 0.11
same,promoter activity interaction Z-score,[5]; [19],1.26 ± 0.066
same,promoter activity interaction Z-score,[5]; [20],1.71 ± 1.1
same,promoter activity interaction Z-score,[5]; [21],1.4 ± 0.082
same,promoter activity interaction Z-score,[6]; [7],0.221 ± 0.32
same,promoter activity interaction Z-score,[6]; [8],-0.411 ± 0.67
same,promoter activity interaction Z-score,[6]; [9],-0.43 ± 0.067
same,promoter activity interaction Z-score,[6]; [10],0.426 ± 0.54
same,promoter activity interaction Z-score,[6]; [11],0.548 ± 0.048
same,promoter activity interaction Z-score,[6]; [12],-0.02 ± 1
same,promoter activity interaction Z-score,[6]; [13],-0.146 ± 0.27
same,promoter activity interaction Z-score,[6]; [14],-0.2 ± 0.11
same,promoter activity interaction Z-score,[6]; [15],-0.165 ± 0.86
same,promoter activity interaction Z-score,[6]; [16],-0.102 ± 0.4
same,promoter activity interaction Z-score,[6]; [17],-0.0689 ± 0.14
same,promoter activity interaction Z-score,[6]; [18],0.835 ± 0.86
same,promoter activity interaction Z-score,[6]; [19],1.75 ± 0.63
same,promoter activity interaction Z-score,[6]; [20],1.55 ± 0.38
same,promoter activity interaction Z-score,[6]; [21],1.79 ± 0.72
